Assay outcomes deposited in PubChem BioAssay by several laboratories.
eIF4E 4G PPI: eIF4E–eIF4G protein interaction inhibitors, primary screen, biochemical, uHTS, TR-FRET, eIF4GI fragment; inhibition, % at 21.7 µM; TR-FRET eIF4E-eIF4GI(517-606) binding, 2 h; Eukaryotic translation initiation factor 4E (Mus musculus) + Eukaryotic translation …; 220,000 compounds, 0.37% hits;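 further: 0% = full FRET control wells and 100% = background wells lacking eIF4GI fragment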
14-3-3 Bad inh: inhibitors of 14-3-3 zeta/Bad binding, primary screen, biochemical, TR-FRET, bovine 14-3-3 zeta; inhibition, % at 21.7 µM; 220,000 compounds, 0.71% hits; 14-3-3 protein zeta/delta (Bos taurus), P63103; TR-FRET 14-3-3zeta/Dy647-pBad peptide displacement, 1 h;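 active means inhibition above about 70%, limit read from the data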;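 further: 0% = full 14-3-3 plus peptide FRET controls and 100% = background without 14-3-3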
Target sequence (P63103 whole entry, looked up): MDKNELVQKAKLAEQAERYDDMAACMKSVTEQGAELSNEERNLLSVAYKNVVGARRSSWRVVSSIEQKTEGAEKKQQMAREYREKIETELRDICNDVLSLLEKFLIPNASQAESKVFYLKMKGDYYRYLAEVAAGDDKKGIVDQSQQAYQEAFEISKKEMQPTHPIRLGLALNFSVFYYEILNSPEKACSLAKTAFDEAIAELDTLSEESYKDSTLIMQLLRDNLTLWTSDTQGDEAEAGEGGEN
Bim-Mcl-1: inhibitors of Bim peptide binding to Mcl-1, primary screen, biochemical, bead-based flow cytometry, multiplex. Induced myeloid leukemia cell differentiation protein Mcl-1 (Homo sapiens), Q07820. Bim peptide-Mcl-1 binding. 190,000 compounds, 0.1% hits. inhibition, % at 10 µM; in the data active means inhibition above about 40%;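 further: 0% = no compound tracer wells and 100% = peptide blocker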
Target sequence (Q07820 whole entry, looked up): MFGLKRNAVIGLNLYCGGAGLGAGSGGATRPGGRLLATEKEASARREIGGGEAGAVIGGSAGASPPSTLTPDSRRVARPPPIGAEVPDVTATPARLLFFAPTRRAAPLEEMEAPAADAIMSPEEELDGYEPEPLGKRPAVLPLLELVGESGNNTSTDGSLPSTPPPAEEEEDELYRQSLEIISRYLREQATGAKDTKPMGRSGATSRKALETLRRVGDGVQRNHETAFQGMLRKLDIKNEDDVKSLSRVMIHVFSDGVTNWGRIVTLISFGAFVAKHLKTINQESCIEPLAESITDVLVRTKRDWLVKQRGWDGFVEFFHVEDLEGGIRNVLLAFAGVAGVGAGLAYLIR
p47phox inh: p47phox/p22phox peptide binding inhibitors, primary screen, biochemical, uHTS, NADPH oxidase regulatory subunit; fluorescence polarization, 2 h; Neutrophil cytosol factor 1 (Homo sapiens), P14598; inhibition, % at 24.7 µM; 220,000 compounds, 0.53% hits;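 further: 0% = p47phox with labelled peptide and 100% = labelled peptide alone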
Mcl1-Noxa inh: Mcl-1/Noxa binding inhibitors, primary screen, biochemical, TR-FRET, 1536-well. TR-FRET Mcl-1/Noxa peptide binding, 2 h. inhibition, % at 21.7 µM. 220,000 compounds, 1.5% hits. AID 1022, 2008;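 active means compounds that cut the protein-peptide binding signal by more than 50% relative to plate controls in a single-dose test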;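 further: His-tagged Mcl-1 with rhodamine Noxa BH3 peptide and terbium anti-His antibody; 0% = Mcl-1 plus Noxa peptide wells and 100% = peptide-only wells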
Mcl1 Bid PPI: Mcl-1/Bid binding inhibitors, primary screen, biochemical, TR-FRET, 1536-well; Induced myeloid leukemia cell differentiation protein Mcl-1 (Homo sapiens), Q07820; TR-FRET Mcl-1/Bid-Dy647 peptide binding; inhibition, % at 21.7 µM; 220,000 compounds, 0.97% hits; AID 1021, 2008;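 active means compounds that cut the binding signal by more than half at the single screening dose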;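 further: His-tagged Mcl-1 with europium anti-His antibody binding Bid BH3 peptide; 0% = Mcl-1 plus peptide wells and 100% = peptide-only wells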
* marks the source's active call; other numbers are inactive results; · = not tested or not shown; [ ] = another dose, or the depositor's remark. The list is not random: actives were taken first. Their share in the collection is about 3.4%.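 How the source made its calls, unless noted: active means inhibition above about 30% (limit read from the data); inactive means the rest.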

SMILES	eIF4E 4G PPI	14-3-3 Bad inh	Bim-Mcl-1	p47phox inh	Mcl1-Noxa inh	Mcl1 Bid PPI
Cc1cccc(C)c1NC(=O)CSc1nnc(-c2ccco2)c(-c2ccco2)n1	14.3	16.7	2.0	-12.2	101.6*	45.8
O=C(N/N=C/C(Br)=C\c1ccccc1)c1ccco1	1.5	-1.4	·	-11.3	14.1	74.0*
O=C(O)c1ccc2c(c1)C(=O)N(c1nccs1)C2=O	4.2	-0.7	·	-2.0	14.2	-27.6
Nc1ccc(O)c(-c2nc3ccccc3s2)c1	0.0	10.0	-3.0	17.3	71.4*	-64.6
O=C(NNC(=O)C(O)(c1ccccc1)c1ccccc1)C1CC1	-0.6	-1.3	5.0	-1.0	6.4	-15.1
Cc1cc(C)nc(/N=C2\NC(=O)CC(C(=O)O)N2c2ccc(C)c(C)c2)n1 (stereo not given)	-1.2	-2.7	-6.0	6.1	-3.1	0.4
Cc1ccc(C(=O)N/N=C2\CC3CC=CC23)c(C)c1 (stereo not given)	-1.6	-1.4	-1.0	2.4	18.8	-24.4
Cc1nc(NC(=O)c2ccco2)sc1-c1csc(Nc2ccc(Cl)cc2Cl)n1	-32.7	87.3*[fluorescence artefact?]	10.0	-14.6	99.9*	87.1*
COc1ccc(/C=N\NC(=O)c2cc(O)c(O)c(O)c2)cc1CN1CCN(c2ccc(F)cc2)CC1	3.3	5.1	0.0	-4.2	70.5*	-38.4
O=C1C(Nc2ccc(O)cc2)=C/C(=N/S(=O)(=O)c2cccs2)c2ccccc21	4.4	-20.2	-3.0	30.8*	16.6	-38.3
Cc1cc(C2=NNC(=Nc3ccc(S(=O)(=O)N4CCOCC4)cc3)SC2)c(C)n1C	9.5	16.3	·	23.1	72.0*	-41.6
Cc1nc(C(C)N(C)Cc2nc(-c3ccc4c(c3)OCO4)no2)c(C)s1 (stereo not given)	0.1	2.6	-2.0	-5.8	19.0	-62.8
O=C(NC1CCCCNC1=O)c1ccc(Cl)cc1 (stereo not given)	2.6	0.2	-5.0	-9.7	7.0	-22.8
O=C(Nc1ccc2ccccc2c1)NC1CCS(=O)(=O)C1 (stereo not given)	0.5	-3.5	-2.0	3.0	9.4	-15.6
COc1ccc(S(=O)(=O)N2CCC3(CC2)OCCO3)cc1	5.0	-10.4	-2.0	-6.8	27.6	-5.2
CCC(C)NC(=O)COc1ccc(OCc2ccccc2)cc1 (stereo not given)	0.7	-4.5	-2.0	-5.1	3.6	-4.9
CCOc1ccc2[nH]c3c(NCCc4ccc(OC)c(OC)c4)ncnc3c2c1	2.2	-3.1	·	-40.0	56.7*	-49.3
COc1ccc(-c2csc3nc(-c4ccccc4)oc(=O)c23)cc1OC	26.1	15.4	4.0	3.7	31.5	32.1
COc1ccc(C(=O)OCc2csc(C)n2)c(O)c1	1.0	3.9	0.0	12.6	-0.5	-10.7
COC(=O)C(Cc1ccc(O)cc1)NC(=O)C(CC(=O)OC(C)(C)C)NC(=O)OC(C)(C)C (stereo not given)	-1.6	-2.6	0.0	-5.5	5.2	-57.1
CC(C)C(=O)OCC(=O)NCc1ccccc1Cl	-2.3	-9.2	-1.0	-1.2	12.7	-16.0
CS(=O)(=O)c1ccc2nc(NC(=O)c3ccc(N4C(=O)CCC4=O)cc3)sc2c1	7.2	2.8	·	-1.1	19.6	10.4
O=C(c1ccccc1Sc1ccccc1[N+](=O)[O-])N1CCCCC1	-3.4	-8.7	-9.0	1.6	3.0	-33.4
COc1ccc(N(C(=O)Cc2cccs2)C(C(=O)NC2CCCCC2)c2cccn2C)cc1 (stereo not given)	-3.4	90.2*	-3.0	-6.0	17.8	-28.9
O=C(CSc1n[nH]c(=O)[nH]c1=O)N/N=C/c1ccccc1O	-5.6	-14.1	-1.0	-1.7	-1.8	-33.2
SMILES	eIF4E 4G PPI	14-3-3 Bad inh	Bim-Mcl-1	p47phox inh	Mcl1-Noxa inh	Mcl1 Bid PPI
Cc1sc(NC(=O)CSc2nnc(-c3ccc(F)cc3)o2)c(C#N)c1C	-24.9	25.8	0.0	-39.4	11.7	59.0*
NS(=O)(=O)c1ccc(CCNC(=O)CSc2ccsc2[N+](=O)[O-])cc1	9.4	-7.1	5.0	-11.3	53.0*	-34.8
O=C(COc1cccnc1[N+](=O)[O-])Nc1cc(S(=O)(=O)N2CCCCC2)ccc1Cl	-15.2	3.8	·	-8.3	-3.0	-28.8
CCCCN1CCCC1CNC(=O)c1cc(C#N)c2ccccc2c1OC (stereo not given)	-1.0	3.9	-3.0	-8.3	19.2	2.7
CC1(C)CC(=O)C(C=NCCN2CCN(CCc3ccccc3)CC2)=C(O)C1	5.5	-5.0	51.0*	-7.7	14.1	-8.1
O=C(O)c1ccc2c(c1)C(=O)/C(=C\c1ccco1)C2=O	6.5	-1.6	3.0	-16.3	66.5*	-48.6
O=C(O)Cn1c(-c2cscn2)nc2ccccc21	7.9	71.8*	0.0	-3.5	8.9	-2.5
O=C(COC(=O)c1cc[n+]([O-])cc1)NCc1ccccc1Cl	2.8	-1.7	0.0	-0.8	71.6*	-13.1
COc1ccccc1NCC(=O)n1nc(C)cc1C	-0.6	-4.2	0.0	-1.1	19.9	-19.9
O=C(/C=C/c1ccc(O)c(O)c1)O[C@H](Cc1ccc(O)c(O)c1)C(=O)O	16.0	61.4	·	-28.6	92.5*	-104.6
CCCCn1c(CN2C(=O)c3ccccc3C2=O)nc2ccccc2c1=O	2.1	63.1	0.0	4.2	-148.7	-41.0
CCC1=C(OC(=O)N(CC)CC)N2C(=O)OC(=NCC3CC3)[C@]2(Cc2ccccc2)[C@H]2C1=CC[C@H]1C(=O)N(CC)C(=O)[C@H]12	4.4	-6.4	·	-17.6	-16.5	-29.3
CC(=O)Nc1ccc(C2=NNC(=NCC3CCCO3)SC2)cc1 (stereo not given)	2.8	-18.2	1.0	-15.8	60.6*	3.4
CC(C)n1nnnc1SCC(=O)N1CCN(C(=O)c2ccco2)CC1	-1.8	0.0	93.0*	-20.4	3.3	4.1
O=C(c1ccco1)N(CCC(c1ccccc1)c1ccco1)Cc1ccco1 (stereo not given)	13.2	33.3	2.0	-35.9	62.2*	-9.4
CCC(c1nnnn1Cc1ccco1)N1CCN(C(=O)c2ccco2)CC1 (stereo not given)	1.2	67.5	1.0	-8.8	9.4	14.4
CC(C)OC(=O)Nc1ccc2c(c1)N(C(=O)N1CCN(C)CC1)c1ccccc1CC2	-3.1	23.3	·	-1.8	51.4*	12.2
Cc1cc(C)c(S(=O)(=O)/N=C2/C=C(SCC(=O)O)C(=O)c3ccccc32)cc1C	11.1	70.3*	2.0	-2.3	86.6*	28.5
O=C(O)/C=C/c1cn(Cc2ccccc2Cl)nc1-c1ccccc1	-1.2	8.5	·	0.2	10.7	-3.8
CCN(Cc1ccncc1)Cc1cn(C)nc1-c1ccc(Oc2ccccc2)cc1	-2.1	3.1	0.0	-3.3	6.5	10.5
